Bioassay records deposited in PubChem by several laboratories.
Rows were chosen to be rich in hits. Some 5.9% of all compounds tested hit in one or more screens of this group.
rCAG RNA binder – r(CAG) repeat RNA binding; TO-PRO-1 dye displacement fluorescence; inhibition, % at 3 µM; 1.3% of 370,000 active; AID 651821;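 active = inhibition above the plate cutoff, the mean of all test compounds on that plate plus 3 SD, cut at about 35% in these data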;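 note: 0% = DMSO alone and 100% = 100 µM mitoxantrone as full dye displacement; higher means more dye released from RNA so lower well fluorescence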
LANA-H2A inh – blocks KSHV LANA binding to histone H2A/H2B; Q9QR71; inhibition, % (test concentration not listed); cell-free LANA-H2A/H2B peptide, fluorescence polarization; 0.6% of 320,000 active; in the data active = inhibition mostly above about 10%, no sharp cut-off; inactive = mostly below about 6.7%
Target sequence (Q9QR71 whole entry, looked up): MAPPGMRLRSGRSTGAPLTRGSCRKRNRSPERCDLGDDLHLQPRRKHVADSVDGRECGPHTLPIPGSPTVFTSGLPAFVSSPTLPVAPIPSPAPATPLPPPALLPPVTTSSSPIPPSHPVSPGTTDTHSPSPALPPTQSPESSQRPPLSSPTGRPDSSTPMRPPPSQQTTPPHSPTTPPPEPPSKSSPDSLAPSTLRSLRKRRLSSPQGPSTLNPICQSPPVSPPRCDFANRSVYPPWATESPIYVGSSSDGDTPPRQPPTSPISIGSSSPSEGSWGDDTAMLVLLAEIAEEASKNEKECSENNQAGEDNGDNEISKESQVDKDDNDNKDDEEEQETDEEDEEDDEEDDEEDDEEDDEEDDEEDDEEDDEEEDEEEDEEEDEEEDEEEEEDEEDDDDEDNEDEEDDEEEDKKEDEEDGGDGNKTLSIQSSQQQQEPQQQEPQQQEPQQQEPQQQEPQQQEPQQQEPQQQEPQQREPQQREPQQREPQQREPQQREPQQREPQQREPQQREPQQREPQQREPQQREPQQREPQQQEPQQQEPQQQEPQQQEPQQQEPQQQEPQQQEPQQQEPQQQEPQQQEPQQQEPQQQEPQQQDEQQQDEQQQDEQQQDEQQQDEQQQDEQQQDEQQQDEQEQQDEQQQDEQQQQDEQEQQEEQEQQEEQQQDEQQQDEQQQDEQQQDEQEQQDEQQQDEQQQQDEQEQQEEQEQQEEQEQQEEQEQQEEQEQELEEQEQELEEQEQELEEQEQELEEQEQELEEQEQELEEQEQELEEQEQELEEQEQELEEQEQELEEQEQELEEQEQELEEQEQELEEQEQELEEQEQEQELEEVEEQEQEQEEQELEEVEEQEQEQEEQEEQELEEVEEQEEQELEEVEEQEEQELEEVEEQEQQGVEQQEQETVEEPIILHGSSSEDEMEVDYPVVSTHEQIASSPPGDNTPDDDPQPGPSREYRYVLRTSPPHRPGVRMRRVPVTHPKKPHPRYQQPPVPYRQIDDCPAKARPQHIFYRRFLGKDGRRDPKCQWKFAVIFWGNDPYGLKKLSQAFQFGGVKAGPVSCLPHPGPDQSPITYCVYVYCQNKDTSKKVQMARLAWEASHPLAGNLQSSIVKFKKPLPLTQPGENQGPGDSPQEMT
ALR H2O2 inh – blocks human ALR sulfhydryl oxidase activity; P55789; purified ALR, DTT oxidation, H2O2 HRP-luminol luminescence; inhibition, % (test concentration not listed); 3.8% of 290,000 active;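 active = mean replicate inhibition above about 79%, with every replicate also reaching it, limit read from the data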
PRMT1 inh – blocks human protein arginine methyltransferase 1; Q99873; recombinant PRMT1, activity-based probe fluorescence polarization; inhibition, % at 2.79 µM; 1.3% of 370,000 active;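 active = inhibition above about 21% made by adding two undisclosed values, limit read from the data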
ABHD5 PLIN5 PPI – inhibitors of human ABHD5-perilipin-5 interaction; Q00G26+Q8WTS1; Split G. princeps luciferase complementation, luminescence, 4 h; inhibition, % at 4 µM; 0.78% of 360,000 active; AID 602281;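 active = inhibition above the mean inhibition across every tested compound plus 3 SD, cut at about 22% in these data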;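 note: 0% = DMSO only wells and the 100% control is not disclosed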
Rtt109 HAT inh – blocks Candida albicans Rtt109/Vps75 acetyltransferase activity; purified Rtt109/Vps75, ThioGlo CoA-SH fluorescence, 4 h; Q5AAJ8; 0.16% of 330,000 active; AID 540336; inhibition, % at 34.9 µM;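 active = inhibition of at least 50% in every replicate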
An asterisk follows results filed as active; i = inactive; . = no result shown.

SMILES | rCAG RNA binder | LANA-H2A inh | ALR H2O2 inh | PRMT1 inh | ABHD5 PLIN5 PPI | Rtt109 HAT inh
COc1ccc(-c2[nH]c(-c3ccc(C)cc3)nc2SCC(=O)Nc2nccs2)cc1 | 18 | 0 | 94* | 7 | -15 | 7
CCOC(=O)/C(C#N)=C/C=C1/C=CC=CN1C | -5 | 1 | 95* | 1 | 4 | 3
C/C(=N\N1CCN(C2c3ccccc3-c3ccccc32)CC1)c1cccnc1 | 0 | -6 | -20 | 4 | -33 | 1
O=C(N=c1ccn(-c2nc3ccccc3nc2NS(=O)(=O)c2ccc(Cl)cc2)cc1)c1ccccc1Cl | . | 15* | . | . | . | .
COc1cccc(NC(=O)C2CCCN2C(=O)NCc2ccccc2OC)c1 (stereo not given) | 3 | . | . | 1 | . | .
CC(=O)CC[C@@H]1CC[C@]2(CCCN(C(=O)c3ccco3)C2)O1 | 2 | . | . | -1 | . | .
O=C(NCc1c(F)cccc1F)C1C2C=CC3(CN(Cc4ccccc4)C(=O)C13)O2 (stereo not given) | 1 | . | . | 1 | . | .
O=C(NCc1ccncc1)C(=O)NCC(c1ccco1)N1CCN(c2ccc(F)cc2)CC1 (stereo not given) | -5 | 3 | 94* | -1 | 3 | 53*
COC(=O)[C@]12C[C@H](CC(=O)NCC34CC5CC(CC(C5)C3)C4)C(=O)N(Cc3ccc(Cl)cc3Cl)C1=C[C@H](C(C)C)O[C@@H]2C1CC1 | 14 | . | . | -8 | . | .
COC(=O)[C@]12C[C@H](CC(=O)NCCCCc3ccccc3)C(=O)N(Cc3ccc(Cl)cc3Cl)C1=C[C@H](C1CCCC1)O[C@@H]2C | 11 | . | . | 1 | . | .
COc1ccc(/C(O)=C/C(=O)C(=O)NNC(=O)C(O)(c2ccccc2)c2ccccc2)cc1 | 44* | 1 | 8 | -1 | -1 | 2
Cc1ccccc1C(=O)NCC(=O)NNC(=S)NC(=O)c1ccccc1 | 0 | -1 | 98* | 1 | -1 | -4
O=C(Nc1ccc(F)cc1F)N1CCCC(c2nc(-c3ccc(F)cc3)no2)C1 (stereo not given) | -8 | 2 | 1 | -1 | 5 | 64*
Fc1ccc(Nc2nnc(-c3ccncc3)s2)cc1Cl | 4 | . | . | -4 | -2 | .
CNC(=S)N(CCc1c(C)[nH]c2ccc(Cl)cc12)Cc1cccnc1 | -1 | -4 | 97* | -2 | 5 | 8
COc1cccc(/C=N/NC(=O)CNC(=O)c2ccc3c(c2)OCCO3)c1O | 2 | -4 | 94* | -3 | 1 | -3
O=C(O)c1ccc(NC(=S)Nc2ccccc2)cc1 | 1 | -5 | 99* | 0 | -1 | 0
COc1ccc(NC(=O)CN(C)C(=O)CSc2ccc3c(c2)OCCO3)cc1 | 0 | 1 | 98* | 15 | -7 | 16
Cc1ccc(S(=O)(=O)n2nc(OC(=O)c3ccccc3C)cc2N)cc1 | 5 | -3 | . | 0 | -7 | -2
CCCCN(Cc1cc2cc(OC)ccc2[nH]c1=O)C(=O)c1ccco1 | 3 | 2 | -16 | 24* | 10 | -3
Oc1ccc(/C=N/N=C/c2ccc(O)c(O)c2)cc1O | 1 | 7 | 99* | 13 | -2 | 2
CCOc1ccc2[nH]c3c(NCCc4ccc(OC)c(OC)c4)ncnc3c2c1 | 7 | 4 | 4 | 6 | 2 | -3
CCCCc1ccc(NC(=O)CSC2=C(C#N)C(c3ccco3)C3=C(CCCC3=O)N2)cc1 (stereo not given) | 10 | 1 | 98* | 3 | 1 | -1
CC(=O)Nc1nnc(S(=O)(=O)N2CCN(c3ccc([N+](=O)[O-])cc3Cl)CC2)s1 | 26 | 8 | -7 | 3 | -3 | 3
C/C=C/C(=O)OCC(=O)Nc1ccc(SC(F)F)cc1 | 1 | 4 | 99* | 13 | -1 | 7
SMILES | rCAG RNA binder | LANA-H2A inh | ALR H2O2 inh | PRMT1 inh | ABHD5 PLIN5 PPI | Rtt109 HAT inh
CC(C)CN(C(=O)COC(=O)CCSc1ccc(Cl)cc1)c1c(N)n(Cc2ccccc2)c(=O)[nH]c1=O | 2 | . | . | 1 | -2 | .
Nn1c(SCC(=O)Nc2ccc(Br)cn2)nnc1-c1n[nH]c2c1CCC2 | 4 | . | . | -3 | . | .
COc1cc2[nH]c3c(N4CCN(c5ccccn5)CC4)ncnc3c2cc1OC | . | 0 | 99* | . | 5 | 20
CC(=O)c1cccc(NC(=O)C2Cc3c(-c4ccco4)ccnc3O2)c1 (stereo not given) | 4 | . | . | 1 | 3 | .
O=C(Nc1ccccc1)C1CC(=O)N(Cc2ccccc2)C1 (stereo not given) | -3 | 2 | 2 | -3 | 3 | -3
COc1ccc(Nc2ccc(Cl)cc2)c(C(=O)O)c1 | 24 | 10 | 99* | 5 | -4 | -1
CC(C)CN1C(=O)[C@]2(CC(=O)N(C)C2c2ccccc2)c2cc(-n3cc(CN(C)C)nn3)ccc21 (stereo not given in full) | -2 | . | . | -2 | . | .
C=CCNC(=S)NNC(=O)c1cc(O)ccc1O | 1 | -2 | 99* | 3 | -2 | 15
Oc1ccc(/C=N/NC(=S)NC2CC3CCC2C3)cc1 (stereo not given) | 3 | 0 | 99* | 5 | -8 | 6
CC(=O)Nc1cccc(NC(=O)CSc2nc(=O)n(CCN3CCOCC3)c3c2CCC3)c1 | -4 | 2 | 97* | 1 | -8 | 9
C=CCOc1cccc(CNc2ccc3[nH]c(=O)[nH]c3c2)c1 | 1 | 4 | 99* | 5 | -5 | -1
Cc1ccc(-c2nc(CS(=O)CC(=O)NCCCc3ccccc3)c(C)o2)cc1 (stereo not given) | -4 | 5 | 98* | 11 | -3 | -2
O=C(NCCCN1CCCC1)c1ccc2c(c1)N(Cc1ccccc1)CCS2 | 6 | 5 | 99* | 0 | 4 | -76
C[C@H]1CN([C@@H](C)CO)C(=O)CCCn2nncc2CO[C@H]1CN(C)S(=O)(=O)c1ccc2ccccc2c1 | 3 | . | . | 2 | 0 | .
COc1ccc(Br)cc1/C=N/Nc1ccccn1 | 5 | -7 | -2 | -1 | 1 | 0
C=CCn1c(SCC(=O)NCc2ccco2)nc2sc(C)c(C)c2c1=O | -7 | 0 | -1 | -1 | -2 | .
O=c1c(O[C@@H]2O[C@H](CO)C(O)C2O)c(-c2ccc(O)c(O)c2)oc2cc(O)cc(O)c12 (stereo not given in full) | . | -4 | 100* | . | 4 | -1
Nc1ccc(-c2c3ccc(=O)cc-3oc3cc(O)ccc23)cc1C(=O)O | i | 38* | . | 71* | 14 | -2
CCCN1CCS(=O)(=O)N(Cc2cn(Cc3ccc(C)cc3)nn2)C(C(=O)OC)C1 (stereo not given) | 2 | . | . | -2 | . | .
CCCCC(=O)Nc1ccc(C(N)=O)cc1 | 4 | 5 | -1 | 2 | -2 | -2
O=C(NCCc1c[nH]c2ccccc12)OC1CC2CC1[C@H]1CCCCN1C2=O (stereo not given in full) | 0 | . | . | 1 | 2 | .
O=C1C[C@H](C(=O)Nc2ccc(Cl)cc2)[C@@H](c2ccccc2)O1 | 0 | . | . | 0 | . | .
Oc1sc(C=Nc2ccc(F)cc2)c2ccccc12 | -8 | -12 | 57 | 0 | -5 | -8
COc1cc(CN2CCC(Cc3ccccc3)CC2)cc(OC)c1OC | -8 | 1 | -8 | 1 | 2 | 9
CC1Cc2ccccc2N1C(=O)c1ccc(N2CCCCC2)c([N+](=O)[O-])c1 (stereo not given) | -3 | . | . | 1 | -4 | -2
Cc1ccc(CNC(=O)CCS(=O)(=O)c2ccc(C)cc2)cc1 | -2 | -3 | -7 | -4 | -1 | -16
O=C(O)C1Nc2c(Cl)cc(Cl)c(Cl)c2C2C=CCC12 (stereo not given) | 32 | 0 | . | 21 | 1 | -1
O=c1oc(-c2ccc(F)cc2)nc2ccsc12 | -1 | -2 | 83* | 2 | -3 | -9
Cc1ccc(-n2c(SCC(=O)Nc3ccc4cn[nH]c4c3)nnc2-c2ccccc2)cc1 | 6 | . | . | -6 | . | .
